High-throughput results (PubChem BioAssay)
Compounds with a hit are over-represented: about 2.8% of the library has one in this group of screens.
HTT ATP protect = Huntington cell model cytoprotection by ATP luminescence; PC12 HTT-Q103 induced, cytoprotection, ATP luminescence, 40 h; Potency, µM (doses to about 56.4 µM), inactives show cytoprotection (ATP increase), hits mostly activators; 0.14% of 230,000 active; AID 1471; also: % of control where 0% means no effect; nearly all actives have a fitted effect of over 45% in size
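Readout: ATPlite luminescence (ATP level). Model: stable PC12, inducible Htt exon1 Q103-GFP. Inducer: tebufenozide, 100 nM final. Compounds: dose series. No G418 in medium.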
TGFb inhibitor = inhibitors of TGF-b signaling | AID 588855 | HepG2 CAGA-GFP TGF-b/SMAD3 reporter, GFP fluorescence, 18 h; TGF-beta stimulated, 500 pg/mL final | Potency, µM (titrated, usually from 46.1 µM), without a hit: top-dose activity, negative = inhibition, actives largely listed as inhibitors | 1.2% of 410,000 active; also: % is scaled to controls: 0 for no effect and ±100 for the full control effect; nearly all actives have a fitted effect of over 65% in size
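First, reporter cells (HEPG2 CAGA-GFP) rested 2 h at 37 degrees C. Next, compounds were pinned in and TGF-beta added to 500 pg/mL final. After 18 h, GFP was imaged per cell and summed per well.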
ATXN viability = cell viability loss in ATXN counter-screen; S2 cells (HEK-293 line with an ATXN2-luciferase reporter) viability, CellTiter-Fluor protease fluorescence, 24 h; Potency, µM (doses to about 56.7 µM), usual class: cytotoxic; 0.49% of 400,000 active; also: nearly all actives have a fitted effect of over 40% in size
ATXN2 expr inh = inhibitors of ATXN2 expression | HEK-293 ATXN2-luciferase reporter, luminescence, 24 h | Potency, µM (highest dose often 57 µM), inactives show at the top dose activity change, negative = inhibition, hits mostly inhibitors | 0.72% of 360,000 active | AID 1745845; also: % is scaled to controls: 0 for no effect and ±100 for the full control effect; nearly all actives have a fitted effect of over 55% in size
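qHTS (up to 57 uM final) was run with 24 h compound exposure of reporter cells at 37 °C. Each well was multiplexed: SteadyGlo luminescence measured ATXN2-luciferase expression after a fluorogenic Gly-Phe-AFC viability readout (25 uM final).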
HepG2 tox-1 = counter-screen for TGF-b inhibitors: cytotoxicity in HepG2 cells; HepG2 CAGA-GFP viability, ATP luminescence, 18 h; Potency, µM (titrated, usually from 46.1 µM), inactives show at the top dose activity change, negative = cytotoxicity, usual class: cytotoxic; 0.76% of 410,000 active; AID 588856
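HepG2 CAGA-GFP cells (1000/well, DMEM with 1% FBS) received compound, then TGF-beta at 500 pg/mL final, and were incubated 18 hours at 37 degrees C. Viability was read by CellTiter-Glo luminescence. Media-only wells were set as complete cell-killing and DMSO as no toxicity.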
HttQ103 aggreg = mutant huntingtin aggregation inhibition. Potency, µM (series often up to 46.1 µM), for the others: at the top dose activity change, negative = inhibition, hits mostly inhibitors. PC12 HttQ103-GFP aggregates, Acumen cytometry, 40 h. 1.1% of 220,000 active; also: % is scaled to controls: 0 for no effect and ±100 for the full control effect; nearly all actives have a fitted effect of over 60% in size
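PC12 cells with ecdysone-inducible HTT exon1 Q103-GFP, induced by 100 nM tebufenozide, given compounds in a concentration series. GFP aggregates (1–25 um, 6 SD above background) counted in lysates by laser-scanning cytometry, 488 nm excitation.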
TGFb CAGA inh = TGF-b pathway inhibition, cherry-pick retest; shares compounds with TGFb inhibitor; HepG2 CAGA-GFP TGF-b reporter, GFP fluorescence, 18 h; cells stimulated with TGF-beta, 500 pg/mL; Potency, µM (doses to about 46.1 µM), without a hit: top-dose activity, negative = inhibition, hits mostly inhibitors; 63% of 1,600 active; AID 720534; also: % is scaled to controls: 0 for no effect and ±100 for the full control effect; nearly all actives have a fitted effect of over 65% in size
HepG2 tox-2 = toxic to HepG2 cells in TGF-b counterscreen; shares compounds with TGFb inhibitor; HepG2 CAGA-GFP viability, ATP luminescence, 18 h; cells stimulated with TGF-beta, 500 pg/mL; Potency, µM (titrated, usually from 46.1 µM), for the others: at the highest dose activity, negative = cytotoxicity, hits mostly inhibitors; 27% of 1,600 active; also: % is scaled to controls: 0 for no effect and ±100 for the full control effect; nearly all actives have a fitted effect of over 70% in size
CCL64 TGFb inh = TGF-b inhibition, CCL64 orthogonal assay; shares compounds with TGFb inhibitor; CCL64 CAGA-GFP reporter, TGF-b stimulated, GFP fluorescence, 18 h; Potency, µM (series often up to 46.1 µM), for the others: top-dose activity, negative = inhibition, usual class: inhibitors; 41% of 1,600 active; AID 720536; also: nearly all actives have a fitted effect of over 65% in size
TGFb COP inh = TGF-b inhibition validated with COP promoter | shares compounds with TGFb inhibitor | HepG2 COP-GFP TGF-b reporter, GFP fluorescence, 18 h; cells stimulated by added recombinant TGF-beta | Potency, µM (highest dose often 46.1 µM), inactives show at the highest dose activity, negative = inhibition, hits mostly inhibitors | 3% of 1,600 active; also: nearly all actives have a fitted effect of over 70% in size
The depositor's hits bear a star; [ ] = dose if it differs, or a comment. Calls follow the shape of the dose curve; as a rule, active = well fitted curve in the direction sought with a large enough effect; inconclusive = small, poorly fitted or top-dose-only effect, or another doubt; inactive = no such curve, though single readings can be large; an effect the other way counts as inactive or inconclusive. Potency is read from the fitted curve at half-maximal effect.

Results for O=C(C(=Cc1ccc(F)cc1)C(=O)c1ccccc1)c1ccccc1 ?
TGFb inhibitor: 8.91µM*; ATXN viability: inactive; ATXN2 expr inh: 0.0%; HepG2 tox-1: -16.4%; TGFb CAGA inh: 3.66µM*; HepG2 tox-2: inconclusive; CCL64 TGFb inh: 13µM*; TGFb COP inh: 26.9%

What do the screens show for `Clc1ccc2c(NCc3ccccn3)ccnc2c1`?
TGFb inhibitor: 12.6µM*; ATXN viability: inactive; ATXN2 expr inh: -28.8%; HepG2 tox-1: -29.7%; TGFb CAGA inh: 2.06µM*; HepG2 tox-2: -26.0%; CCL64 TGFb inh: 8.2µM*; TGFb COP inh: -1.1%

What do the screens show for `C[C@@H](O)[C@H]1C(=O)N2C(C(=O)O)=C([C@H]3CCCO3)S[C@H]12`?
ATXN viability: inactive; ATXN2 expr inh: 1.9%

Results for CCCCc1ccc(NC(=S)Nc2ccc(Nc3ccc(OC)cc3)cc2)cc1 ?
HTT ATP protect: 28.1%[10 µM]; TGFb inhibitor: 8.91µM*; ATXN viability: inactive; ATXN2 expr inh: -5.8%; HepG2 tox-1: -8.7%; HttQ103 aggreg: 20.1%; TGFb CAGA inh: 23.1µM*; HepG2 tox-2: inconclusive; CCL64 TGFb inh: inconclusive; TGFb COP inh: 45.9%

How did COC(=O)[C@@H]1CCCN1C(=O)c1cnn(-c2nccc(-c3cc(C)sc3C)n2)c1C1CC1 do in these assays?
ATXN viability: inactive

How did O=C(Nc1nnc(C2=COCCO2)o1)c1cccc([N+](=O)[O-])c1 do in these assays?
TGFb inhibitor: -1.4%; ATXN viability: inactive; ATXN2 expr inh: -8.6%; HepG2 tox-1: 0.0%

What do the screens show for `COc1ccc(Cl)cc1NC(=O)CN1c2ccccc2CC1C` (stereo unspecified)?
HTT ATP protect: -31.6%; TGFb inhibitor: inconclusive; ATXN viability: inactive; ATXN2 expr inh: -17.8%; HepG2 tox-1: -40.2%; HttQ103 aggreg: -29.6%; TGFb CAGA inh: inconclusive; HepG2 tox-2: -21.0%; CCL64 TGFb inh: inconclusive; TGFb COP inh: 28.3%

How did Cc1ccc2c(c1)CN(CCC(=O)NCc1cc(C)n(C)n1)CC(C)O2 (stereo unspecified) do in these assays?
ATXN viability: inactive

Results for Oc1ccccc1-c1nc2cnccn2c1Nc1ccc2c(c1)OCCO2 ?
HTT ATP protect: 8.6%; TGFb inhibitor: inconclusive; ATXN viability: inactive; ATXN2 expr inh: -17.1%; HepG2 tox-1: -3.6%; HttQ103 aggreg: -2.4%; TGFb CAGA inh: inconclusive; HepG2 tox-2: -2.0%; CCL64 TGFb inh: inconclusive; TGFb COP inh: 0.0%

Results for COc1ccc(OC)c(NC(=O)c2cccc(N3C(=O)C4C5CCC(C5)C4C3=O)c2)c1 (stereo unspecified) ?
TGFb inhibitor: 0.0%; ATXN viability: inactive; ATXN2 expr inh: -22.0%; HepG2 tox-1: -4.1%

What do the screens show for `O=S(=O)(c1cccnc1)N1CCN(c2nc(-c3cccs3)nc3ccccc23)CC1`?
TGFb inhibitor: -20.2%; HepG2 tox-1: -45.8%

Results for CN1C[C@H](C(=O)N[C@]2(C)O[C@@]3(O)[C@H]4CCCN4C(=O)[C@@H](Cc4ccccc4)N3C2=O)C[C@H]2c3cccc4[nH]cc(c34)C[C@@H]21 ?
HTT ATP protect: -4.3%

Results for CC(=O)N1CCN(c2ccc(NC(=S)NC(=O)COc3ccc(C(C)(C)C)cc3)cc2)CC1 ?
HTT ATP protect: 17.0%[10 µM]; TGFb inhibitor: inconclusive; ATXN viability: inactive; ATXN2 expr inh: -30.4%; HepG2 tox-1: -48.9%; HttQ103 aggreg: 1.8%; TGFb CAGA inh: 4.61µM*; HepG2 tox-2: inconclusive; CCL64 TGFb inh: -11.5%; TGFb COP inh: -1.2%

Results for CCOC(=O)c1ccc2c(c1)nc(C1CCN(S(=O)(=O)c3cccs3)CC1)n2CC ?
HTT ATP protect: 9.4%; TGFb inhibitor: inconclusive; ATXN viability: inconclusive; ATXN2 expr inh: inconclusive; HepG2 tox-1: -17.1%; HttQ103 aggreg: -40.2%; TGFb CAGA inh: inconclusive; HepG2 tox-2: inconclusive; CCL64 TGFb inh: -9.8%; TGFb COP inh: 25.1%

How did CC(C)(C)NS(=O)(=O)c1cccc(S(=O)(=O)c2cccc(S(=O)(=O)NC(C)(C)C)c2)c1 do in these assays?
HTT ATP protect: -21.2%; TGFb inhibitor: 12.6µM*; ATXN viability: inactive; ATXN2 expr inh: -21.4%; HepG2 tox-1: -10.7%; HttQ103 aggreg: -11.0%; TGFb CAGA inh: 14.6µM*; HepG2 tox-2: inconclusive; CCL64 TGFb inh: -23.4%; TGFb COP inh: 10.9%

Results for Cc1ccc(C)c(N2N=C(C(=O)Nc3ccccc3N3CCCC3)CCC2=O)c1 ?
TGFb inhibitor: 22.4µM*; ATXN viability: inactive; ATXN2 expr inh: -14.2%; HepG2 tox-1: -21.6%; TGFb CAGA inh: 11.6µM*; HepG2 tox-2: -14.4%; CCL64 TGFb inh: inconclusive; TGFb COP inh: 2.1%

What do the screens show for `COc1ccc2c(c1OC)C(=O)OC2Nc1nc(-c2ccc(-c3ccccc3)cc2)cs1` (stereo unspecified)?
HTT ATP protect: -45.9%[10 µM]; TGFb inhibitor: 7.08µM*; ATXN viability: inactive; ATXN2 expr inh: 103.1%; HepG2 tox-1: -12.1%; HttQ103 aggreg: 1.7%; TGFb CAGA inh: 23.1µM*; HepG2 tox-2: -17.3%; CCL64 TGFb inh: inconclusive; TGFb COP inh: -2.2%
